The source of these data is PubChem BioAssay (Tox21).

Inconclusive results are not listed. Calls of active or inactive are those of the source. Unless noted, the call rests on the fitted dose curve; in most records, active means well fitted curve in the direction sought with a large enough effect in the repeat runs; inconclusive means weak or mixed curves; inactive means no such curve, though single readings can be large; an effect the other way counts as inactive or inconclusive.

Test [1] in a line: qHTS assay for small molecules that induce genotoxicity in human embryonic kidney cells expressing luciferase-tagged ATAD5 (AID 651632). Further: nearly all actives have a fitted effect of over 15% in size. Summed up:
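HEK293T cells carrying a luciferase reporter tagged to ATAD5 were exposed to compound or DMSO vehicle for 16 hr at 37C, 5% CO2. Amplite was added, and after 30 min at room temperature luciferase activity was read as a marker of ATAD5 induction.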

A short description of test [2]: qHTS assay to test for compound auto fluorescence at 535 nm (green) in HepG2 cells (AID 720675).
Test [3] is described as follows: qHTS assay to test for compound auto fluorescence at 535 nm (green) in HEK293 cells (AID 720680). In general terms: Quantitative high-throughput screening tests each substance at several concentrations.
The nature of test [4]: qHTS assay to test for compound auto fluorescence at 460 nm (blue) in HEK293 cell free culture (AID 720681). Summed up: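 Blue fluorescence (Ex 405/Em 460 nm, triamterene-equivalent) was read immediately after pin transfer of compound or DMSO into medium (DMEM, 10% FBS) without cells.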
Test [5] is described as follows: qHTS assay to test for compound auto fluorescence at 535 nm (green) in HEK293 cell free culture (AID 720682). Summed up: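 No cells present: wells hold DMEM supplemented with 10% FBS, into which compound or vehicle is pinned. Green emission is then recorded (485 nm excitation, 535 nm emission) and scaled to fluorescein.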
A short description of test [6]: qHTS assay to test for compound auto fluorescence at 590 nm (red) in HEK293 cell free culture (AID 720683). Summed up: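 Red-channel autofluorescence of compounds in culture medium (DMEM, 10% FBS), no cells, measured at 540/590 nm. Rose Bengal sodium is the reference fluorophore for equivalence.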
Test [7] is described as follows: qHTS assay to test for compound auto fluorescence at 590 nm (red) in HepG2 cell free culture (AID 720684). In short, it runs like this:
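Plate contents were MEM with 10% FBS plus test compound or DMSO, no cells. Fluorescence was recorded with 540 nm excitation and 590 nm emission.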

Test [8] is described as follows: qHTS assay to test for compound auto fluorescence at 460 nm (blue) in HepG2 cell free culture (AID 720685). In short, it runs like this:
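Compound (23 nL) or DMSO pinned into cell-free MEM with 10% FBS; blue fluorescence read at 405/460 nm excitation/emission, expressed as auto-fluorescence equivalency to triamterene.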

Test [9] is described as follows: qHTS assay for identifying genotoxic compounds that show differential cytotoxicity against isogenic chicken DT40 cell lines with known DNA damage response pathways - Rad54/Ku70 mutant cell line (AID 743015). Further: nearly all actives have a fitted effect of over 60% in size. Further: potency means the concentration at half of the fitted maximal effect.
A short description of test [10]: qHTS assay to identify small molecule antagonists of the thyroid receptor (TR) signaling pathway (AID 743065). Further: nearly all actives have a fitted effect of over 55% in size. Further: potency means the concentration at half of the fitted maximal effect. Summed up:
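Antagonism measured as loss of luciferase signal in GH3 cells stably carrying a TRE-luciferase reporter, co-treated with compound and T3 (1 nM final) for 23.5 h at 37 C. Viability was read in the same well by CellTiter-Fluor.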

A short description of test [11]: qHTS assay to identify small molecule antagonists of the estrogen receptor alpha (ER-alpha) signaling pathway using the BG1 cell line - cell viability counter screen (AID 743081).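 Further: compound given together with 17beta-estradiol as the ER stimulus; series mostly up to about 70 µM; nearly all actives have a fitted effect of over 45% in size.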
Test [12] has as its target Aromatase (Homo sapiens) (UniProt P11511). As to the kind of experiment: qHTS assay to identify aromatase inhibitors (AID 743083). Further: nearly all actives have a fitted effect of over 55% in size. Further: potency means the concentration at half of the fitted maximal effect.
The nature of test [13]: qHTS assay to identify aromatase inhibitors - cell viability counter screen (AID 743084).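 Further: cells stimulated with testosterone during compound exposure; nearly all actives have a fitted effect of over 55% in size.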 Further: potency means the concentration at half of the fitted maximal effect.
A short description of test [14]: qHTS assay to identify small molecule phospholipidosis (PLD) inducers (AID 1259344; active means well fitted curve in the direction sought with a large enough effect; an effect the other way counts as inactive or inconclusive). In short, it runs like this:
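Fluorescent phospholipid staining (LipidTOX Red) measured by automated microscopy in fixed HepG2 cells after 24 h treatment; nuclei counterstained with Hoechst 33342; amiodarone as reference inducer.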

A short description of test [15]: qHTS assay for small molecules that induce genotoxicity in human embryonic kidney cells expressing luciferase-tagged ATAD5 - cell viability (AID 651634; calls by dose curve; further: nearly all actives have a fitted effect of over 25% in size; further: potency means the concentration at half of the fitted maximal effect). Summed up:
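HEK293T cells expressing luciferase-tagged ATAD5 were exposed to compound or DMSO for 15.5 hr at 37C, 5% CO2. Viability was then read as live-cell protease activity by CellTiter-Fluor fluorescence after 30 min at 37C.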

The nature of test [16]: qHTS assay to identify small molecule antagonists of the androgen receptor (AR) signaling pathway using the MDA cell line - cell viability counter screen (AID 743041; further: nearly all actives have a fitted effect of over 45% in size). In short, it runs like this:
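R1881-driven MDA-kb2 AR-luc cells, 3,000/well, were dosed with library compounds for 16 h; cell health came from CellTiter-Fluor fluorescence in the reporter wells.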

In test [17] the target is Aryl hydrocarbon receptor (Homo sapiens) (UniProt P35869). As to the kind of experiment: qHTS assay to identify small molecule that activate the aryl hydrocarbon receptor (AhR) signaling pathway (AID 743085). Further: nearly all actives have a fitted effect of over 15% in size. Further: potency means the concentration at half of the fitted maximal effect. In short, it runs like this: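 Compounds were tested in HepG2 hepatocellular carcinoma cells harbouring a stably integrated luciferase gene under control of 20 DREs. Increased reporter signal after 24 h treatment at 37C was taken as AhR activation.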

Test [18] is described as follows: qHTS assay to identify small molecule that activate the aryl hydrocarbon receptor (AhR) signaling pathway - cell viability counter screen (AID 743086).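 Further: HepG2 liver cells carrying the AhR DRE luciferase reporter; series mostly up to about 70 µM; nearly all actives have a fitted effect of over 45% in size.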 Summed up:
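Cytotoxicity counter screen: CellTiter-Fluor signal (30 min, 37 C) in 4000 HepG2 cells/well carrying the DRE-luciferase reporter, following 24 h compound exposure at 37 C.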

Test [19] concerns the target Acetylcholinesterase (Homo sapiens) (UniProt P22303). In words: Acetylcholinesterase (AChE) small molecule antagonists: colormetric cell-based qHTS assay (AID 1347395; calls by dose curve; further: nearly all actives have a fitted effect of over 30% in size). In short, it runs like this:
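Cells (SH-SY5Y, 2,000 per well) are seeded and left overnight at 37 C. Compound is added for 30 min, then DTNB and acetylthiocholine for a further 90 min at 37 C before absorbance-based thiocholine detection.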

A short description of test [20]: qHTS assay for small molecule disruptors of the mitochondrial membrane potential - cell viability (AID 720634; calls by dose curve;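 further: human HepG2 liver cancer cells; series mostly up to about 83 µM; nearly all actives have a fitted effect of over 20% in size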). Summed up: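 HepG2 cells seeded overnight at 37 C, then exposed to compound or DMSO for 1 hr at 37 C, 5% CO2. m-MPI dye added, then CellTiter-Glo for 30 min at room temperature; viability read as ATP luminescence.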

Chain of Aromatase (Homo sapiens) (P11511 whole entry, looked up): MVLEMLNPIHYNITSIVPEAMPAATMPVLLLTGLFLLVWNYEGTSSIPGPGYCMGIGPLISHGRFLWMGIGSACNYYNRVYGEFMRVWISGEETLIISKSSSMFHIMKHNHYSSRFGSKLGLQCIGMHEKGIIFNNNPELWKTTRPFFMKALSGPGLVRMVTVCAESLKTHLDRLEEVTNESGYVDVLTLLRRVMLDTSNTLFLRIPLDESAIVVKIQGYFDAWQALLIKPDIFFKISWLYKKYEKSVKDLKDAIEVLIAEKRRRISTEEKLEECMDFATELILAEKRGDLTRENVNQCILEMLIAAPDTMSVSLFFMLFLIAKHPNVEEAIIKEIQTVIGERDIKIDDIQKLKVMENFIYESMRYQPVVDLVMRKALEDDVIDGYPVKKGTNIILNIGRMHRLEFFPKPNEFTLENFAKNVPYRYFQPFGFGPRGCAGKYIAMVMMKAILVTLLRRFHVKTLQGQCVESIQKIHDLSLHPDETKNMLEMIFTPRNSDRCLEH
Chain of Aryl hydrocarbon receptor (Homo sapiens) (P35869 whole entry, looked up): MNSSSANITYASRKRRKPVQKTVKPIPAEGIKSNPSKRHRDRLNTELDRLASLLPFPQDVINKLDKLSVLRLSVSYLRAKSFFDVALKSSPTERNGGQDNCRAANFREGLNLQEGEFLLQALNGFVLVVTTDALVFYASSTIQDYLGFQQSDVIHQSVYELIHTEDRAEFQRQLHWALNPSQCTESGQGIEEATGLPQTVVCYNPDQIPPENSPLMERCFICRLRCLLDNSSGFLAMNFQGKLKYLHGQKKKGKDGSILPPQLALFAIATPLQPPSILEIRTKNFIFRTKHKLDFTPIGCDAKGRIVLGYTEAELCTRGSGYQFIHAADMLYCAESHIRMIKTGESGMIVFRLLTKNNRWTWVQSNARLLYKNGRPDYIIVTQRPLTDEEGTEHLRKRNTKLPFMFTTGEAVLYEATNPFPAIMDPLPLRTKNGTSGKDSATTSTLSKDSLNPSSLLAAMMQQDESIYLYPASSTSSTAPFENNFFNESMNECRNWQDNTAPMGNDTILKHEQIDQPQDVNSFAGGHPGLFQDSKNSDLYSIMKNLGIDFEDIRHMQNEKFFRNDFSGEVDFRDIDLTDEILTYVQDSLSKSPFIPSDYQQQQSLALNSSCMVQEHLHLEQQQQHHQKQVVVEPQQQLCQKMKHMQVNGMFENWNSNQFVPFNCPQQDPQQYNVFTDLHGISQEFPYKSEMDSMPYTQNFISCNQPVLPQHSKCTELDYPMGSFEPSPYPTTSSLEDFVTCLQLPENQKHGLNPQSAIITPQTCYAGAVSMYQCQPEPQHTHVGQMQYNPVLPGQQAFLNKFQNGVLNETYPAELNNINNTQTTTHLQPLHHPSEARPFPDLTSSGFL
Chain of Acetylcholinesterase (Homo sapiens) (P22303 whole entry, looked up): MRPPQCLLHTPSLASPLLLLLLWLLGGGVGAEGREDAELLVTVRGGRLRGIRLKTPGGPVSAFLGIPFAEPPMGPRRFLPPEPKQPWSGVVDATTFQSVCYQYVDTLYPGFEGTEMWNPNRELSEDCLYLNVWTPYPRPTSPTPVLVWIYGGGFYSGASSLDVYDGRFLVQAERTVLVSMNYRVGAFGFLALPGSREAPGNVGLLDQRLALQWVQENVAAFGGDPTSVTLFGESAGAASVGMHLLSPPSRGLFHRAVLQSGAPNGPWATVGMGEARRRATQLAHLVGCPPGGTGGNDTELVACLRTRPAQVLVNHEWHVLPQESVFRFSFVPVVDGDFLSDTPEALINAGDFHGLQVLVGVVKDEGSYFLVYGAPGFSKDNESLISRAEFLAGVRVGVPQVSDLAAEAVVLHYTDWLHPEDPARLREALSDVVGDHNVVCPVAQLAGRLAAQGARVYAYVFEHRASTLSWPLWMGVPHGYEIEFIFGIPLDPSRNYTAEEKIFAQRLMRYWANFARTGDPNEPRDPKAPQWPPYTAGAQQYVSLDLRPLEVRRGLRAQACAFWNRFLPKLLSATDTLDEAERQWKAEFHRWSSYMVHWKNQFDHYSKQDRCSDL

As to `O=c1c2ccccc2[se]n1-c1ccccc1`, the Potency result in test [1], in [2], in [3], in [4], in test [5] and in [8] was “inactive” throughout. Also, the Potency entry in test [11] and in test [14] was “inactive” in each case. Moreover, the outcome in test [6] and in [7] was inactive. Further, the Potency is 6.68 µM (active) in [9], 23.7 µM (active) in test [10], 29.8 µM (active) in test [12] and 26.6 µM (active) in test [13].

In the case of `C[C@H]1CC[C@]2(NC1)O[C@H]1C[C@H]3[C@@H]4CC[C@H]5C[C@@H](O)CC[C@]5(C)[C@H]4CC[C@]3(C)[C@H]1[C@@H]2C`, the Potency result in test [1], in test [15], in [2], in test [3], in test [4] and in test [5] was “inactive” each time. Also, the Potency result in test [8], in test [9], in [16], in test [11], in [12] and in test [13] was “inactive” in each case. Besides, the Potency entry in test [17] and in test [18] was “inactive” each time. For the same compound, the compound was called inactive in test [6] and in [7]. In test [10], the Potency is 26.6 µM (active).

Take `Brc1ccc(Oc2ccc(Br)cc2)cc1`: the Potency result in test [19] was “inactive”.

For the compound `COc1cc2c(cc1OC)[C@@H]1CC(=O)[C@@H](CC(C)C)CN1CC2`, the Potency result in test [12], in test [17] and in test [19] was “inactive” in each case.

For the compound `COc1ccc(C)cc1N`, the Potency entry in test [12], in test [17] and in [19] was “inactive” throughout.

Turning to `CCCCCc1cc(O)c2c(c1)OC(C)(C)c1ccc(C)cc1-2`, the Potency entry in test [1], in [2], in [3], in test [4], in [5] and in [8] was “inactive” each time. The Potency result in test [14] was “inactive”. The Potency in test [15] is 23.7 µM (active); in [9], 11.9 µM (active); in [10] it was 13.3 µM (active); in test [12] it was 13.3 µM (active); in test [17] it was 3.35 µM (active). In addition, the result in test [6] and in test [7] was inactive.

Consider `C[C@@H]1[C@H](O)[C@@H](C)/C=C/C=C/CC/C=C/C=C/C=C/C=C/[C@H](O[C@H]2O[C@@H](C)[C@H](O)[C@@H](N)[C@H]2O)CC2O[C@](O)(C[C@@H](O)[C@H](O)CC[C@@H](O)C[C@@H](O)C[C@@H](O)CC(=O)O[C@H]1C)C[C@H](O)[C@H]2C(=O)O`, for which the Potency result in test [1], in [15], in [20], in test [2], in test [3] and in test [4] was “inactive” throughout. For the same compound, the Potency entry in test [5], in [8], in test [9], in test [16], in test [10] and in test [12] was “inactive” in each case. Also, the Potency result in [13], in [17], in test [18] and in test [14] was “inactive” throughout. In addition, the call in test [6] and in test [7] was inactive.

For the compound `C[C@H]1[C@H]2Cc3ccc(O)cc3[C@]1(C)CCN2CCc1ccccc1`, the Potency result in test [1], in test [15], in [20], in [2], in test [3] and in test [4] was “inactive” throughout. In addition, the Potency result in test [5], in test [8], in test [12], in test [13] and in test [14] was “inactive” each time. The compound was classed as inactive in test [6] and in test [7]. Moreover, the figures for the Potency in [9], in test [10] and in test [17] were 17.1 µM (active), 27.1 µM (active) and 12.1 µM (active), respectively.
